Among the data in PubChem BioAssay (NCI) are growth values, retold here.

The panel holds about 83,000 compounds, 20% with a hit somewhere; the sample as a whole holds those more often.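 The test compound was applied at a single concentration to cells in 96-well plates for 48 hours, and percent growth was recorded.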 Values without a mark were called inactive. The source made the active and inactive calls. The calls were made as follows: active = growth percent below 10; inactive = the rest.

Holding throughout (assay): NCI-60 one-dose screen, 48 h (100 = growth as untreated, 0 = no growth, -100 = all killed)
What all share (settings): 10 µM

Test [1] relates to SR leukemia.
Test [2] has as its system RPMI-8226 leukemia.
The test system of test [3] is OVCAR-8 ovarian.
In test [4] the test system is OVCAR-5 ovarian.
Test [5] concerns OVCAR-4 ovarian.
The subject of test [6] is SK-OV-3 ovarian.
The subject of test [7] is IGROV1 ovarian.
For test [8], the system named is OVCAR-3 ovarian.
Test [9] relates to HS 578T breast.
In test [10] the test system is NCI/ADR-RES ovarian.

`O=C(CSc1nnc(-c2ccc(Cl)cc2)o1)Nc1ccc(C(=O)/C=C/c2ccc(Cl)cc2)cc1`: the growth in test [1] was 98.3%; in test [2], 92.5%; in test [3], 100%; in test [4], 110%; in test [5] it was 89.3%; in [6] it was 90.6%. Also, the growth in test [7] was 108%; in test [8] it was 103%; in test [9] it was 95.9%; in [10] it was 96.4%.

`COc1cc2c(Nc3ccc(S(N)(=O)=O)cc3)ncnc2c(OC)c1OC`: the growth was 99.9% in [1]; 99.1% in [2]; 106% in test [3]; 105% in [4]; 102% in test [5]; 75.5% in test [6]. In addition, the growth was 96.1% in [7], 90.4% in test [8], 96% in [9] and 96.5% in [10].

For `CNC(=O)c1cc(Oc2ccc3c(c2)sc2nc(-c4ccc(NC(=O)Nc5ccc(Cl)c(C(F)(F)F)c5)cc4)cn23)ccn1`, the growth is 55.5% in test [1]; 76.1% in test [2]; 104% in test [3]; 93.4% in test [4]; 80.3% in [5]; 93.1% in test [6]. The growth in test [7] was 78%; in test [8], 86.9%; in [9] it was 71.7%; in test [10], 89.9%.

As for `Cc1n[nH]c(C)c1N=Nc1cccc2c1C(=O)c1ccccc1C2=O`, the growth in [1] was 91.4%; in test [2], 104%; in test [3], 91.3%; in test [4], 91.8%; in test [5], 89.5%; in test [6], 93.6%. In addition, the growth in test [7] was 84.1%; in [8], 106%; in test [9], 96.7%; in test [10], 89.1%.

As for `CS(=O)(=O)c1nccc(-c2c(-c3cccc(O)c3)nc3sccn23)n1`, the growth in [1] is 72.4%; in test [2], 91.5%; in test [3], 94.9%; in test [4] it was 99.3%; in test [5], 78.2%; in test [6], 95.6%. Moreover, the growth is 117% in [7], 97% in [8], 93% in test [9] and 101% in test [10].

As for `Cc1ccc(Cl)cc1NC(=O)CCl`, the growth in test [1] is 43.2%; in test [2] it was 43.8%; in [3], 88%; in test [4], 136%; in [5], 76.9%; in test [6], 93.5%. In addition, the growth in test [7] is 64.4%; in [8] it was 99%; in [9], 94.2%; in test [10], 102%.

For the compound `C=CCn1c(SCC(=O)Nc2ccc(C(=O)/C=C/c3ccc(OC)cc3)cc2)nnc1-c1ccc(OC)c(OC)c1`, the growth in test [1] is 58.7%; in test [2], 34.3%; in [3], 79.8%; in test [4], 110%; in test [5] it was 73.8%; in test [6] it was 98%. In addition, the growth is 94.4% in test [7], 89.6% in [8], 86.4% in test [9] and 86.4% in test [10].

Regarding `O=C(NCCNC(=O)c1ccc(F)cc1)Nc1ccc(-n2cc(-c3ccncc3)c(-c3ccc(Cl)c(O)c3)n2)cc1`, the growth in test [1] was -0.62% (active); in test [2], -35.6% (active); in [3], 4.62% (active); in test [4], 27.8%; in test [5], 37.1%; in [6], -8.18% (active). For the same compound, the growth was 20.4% in [7], 3.59% (active) in test [8], 16.6% in test [9] and 77.4% in [10].

For the compound `OC[C@H]1OC([S-])[C@H](O)[C@@H](O)[C@@H]1O.[Au+]` (stereo not given in full), the growth was 41.7% in test [1]; 80.6% in test [2]; 104% in test [3]; 129% in test [4]; 96.9% in test [5]; 120% in test [6]. The growth in test [7] was 119%; in test [8], 128%; in test [9] it was 73.3%; in [10], 101%.

For `CC(=O)[C@@]12O[C@](C)(c3ccccc3)O[C@@H]1CC1C3CCC4=CC(=O)CC[C@]4(C)C3CC[C@@]12C` (stereo not given in full), the growth in test [1] was 32.1%; in test [2], 47.6%; in test [3] it was 82.4%; in test [4], 88.5%; in test [5], 44%; in test [6], 99.7%. In addition, the growth in test [7] was 70.7%; in test [8] it was 54.3%; in test [9], 86.2%; in test [10], 60.4%.

Regarding `COc1ccc(/C=C2\CCCC3C2=Nc2ccccc2NC3c2ccc(OC)cc2)cc1` (stereo not given), the growth is 53.9% in test [1]; 25.7% in test [2]; 85.1% in [3]; 127% in test [4]; 77.5% in test [5]; 89.3% in test [6]. For the same compound, the growth in [7] was 96.6%; in [8] it was 86.8%; in test [9] it was 87.6%; in test [10] it was 86.2%.

Take `C[C@H]1[C@H](OC(=O)CCC(=O)O)O[C@@H]2O[C@]3(C)CC[C@H]4[C@H](C)CC[C@@H]1[C@@]24OO3`: the growth in [1] is -2.25% (active); in [2], 25.8%; in [3] it was 23.4%; in test [4] it was 44.3%; in [5], 37.6%; in test [6], 92.9%. Also, the growth in [7] is 54.5%; in [8], 30.8%; in test [9], 47.2%; in test [10] it was 23.6%.

As to `COc1cc(-c2nn(-c3cccc(NC(=O)CCN4CCN(Cc5ccccc5)CC4)c3)cc2-c2ccncc2)ccc1Cl`, the growth in test [1] is -28.5% (active); in test [2], -23.2% (active); in test [3] it was 12.7%; in test [4] it was 22.9%; in [5], 36.2%; in [6], 22.3%. Also, the growth was 31.9% in [7], 7.04% (active) in test [8], 2.23% (active) in [9] and -21.4% (active) in test [10].

On to `NS(=O)(=O)c1ccc(Br)cc1`, for which the growth in test [1] was 106%; in test [2], 108%; in test [3], 105%; in [4], 97.6%; in test [5], 104%; in [6], 80.8%. Further, the growth was 100% in [7], 114% in test [8], 110% in test [9] and 97.7% in [10].

In the case of `CCC1NC(=O)c2cc(S(N)(=O)=O)c(Cl)cc2N1` (stereo not given), the growth was 103% in [1]; 109% in test [2]; 100% in [3]; 105% in test [4]; 130% in test [5]; 118% in test [6]. The growth in [7] was 120%; in [8] it was 126%; in [9], 112%; in test [10], 108%.

Consider `COc1cc(/C=C/c2cc(/C=C/c3ccc(O)c(OC)c3)nc(N)n2)ccc1O`, for which the growth is -7.94% (active) in test [1]; 2.88% (active) in test [2]; 9.33% (active) in test [3]; 5.83% (active) in [4]; 18.3% in test [5]; -17.4% (active) in [6]. Moreover, the growth is 3.42% (active) in test [7], -7.57% (active) in test [8], -0.999% (active) in test [9] and 39.3% in [10].

On to `CC(=O)O[C@@]12CO[C@@H]1C[C@H](O)[C@@]1(C)C(=O)[C@H](O)C3=C(C)[C@@H](OC(=O)[C@H](O)[C@@H](NC(=O)OC(C)(C)C)c4ccccc4)C[C@@](O)([C@@H](OC(=O)c4ccccc4)C12)C3(C)C` (stereo not given in full), for which the growth in [1] is 11.1%; in test [2], 25.4%; in test [3] it was 38.4%; in test [4], 40.1%; in test [5] it was 58%; in [6], 47.3%. The growth in test [7] was 39.2%; in test [8] it was 7.26% (active); in [9] it was 12.3%; in test [10] it was -21.2% (active).

On to `CCc1cc(Cl)c(OC)c(C(=O)NCC2CCCN2CC)c1O` (stereo not given), for which the growth in test [1] is 81.6%; in [2] it was 95.8%; in test [3], 92.5%; in test [4], 88.2%; in test [5] it was 86.5%; in test [6], 79.9%. In addition, the growth in test [7] is 98.4%; in test [8], 100%; in test [9], 88.7%; in [10], 94.2%.

For `COc1nc2c(c(=O)n1C)CN(c1ccccc1)C(=O)C(C)N2` (stereo not given), the growth in test [1] was 93.6%; in [2], 96%; in [3] it was 93.4%; in test [4], 93.2%; in [5] it was 91.9%; in test [6] it was 107%. Further, the growth was 106% in test [7], 112% in test [8], 105% in test [9] and 91% in [10].

As to `COc1ccc(-c2n[nH]nc2-c2cc(OC)c(OC)c(OC)c2)cc1`, the growth in test [1] was 7.33% (active); in test [2], 4.71% (active); in test [3], 21.8%; in [4] it was 43.3%; in test [5], 35.4%; in [6] it was 48.6%. In addition, the growth was 4.66% (active) in [7], -33.3% (active) in [8], 12.2% in test [9] and -28.8% (active) in test [10].

In the case of `CS(=O)(=O)c1nccc(-c2c(-c3cccc(OCc4ccccc4)c3)nc3sccn23)n1`, the growth was 37.9% in [1]; 81.6% in test [2]; 92.7% in [3]; 89.2% in [4]; 73.8% in test [5]; 72.8% in test [6]. In addition, the growth in [7] is 58.4%; in [8] it was 89.4%; in [9], 79.1%; in test [10] it was 90.7%.

For the compound `CCCc1nc(C(C)(C)O)c(C(=O)O)n1Cc1ccc(-c2ccccc2-c2nn[nH]n2)cc1`, the growth in [1] is 85.9%; in test [2], 104%; in test [3], 91.7%; in test [4], 104%; in [5], 100%; in test [6] it was 106%. For the same compound, the growth in test [7] is 114%; in test [8], 117%; in test [9], 102%; in [10], 105%.

Regarding `COc1ccc(/C=C/C(=O)C(=O)/C=C/c2ccc(OC)c(OC)c2)cc1OC`, the growth was 4.78% (active) in test [1]; 3.5% (active) in [2]; 19.5% in test [3]; 60.5% in test [4]; 61.9% in test [5]; 97.8% in [6]. Also, the growth in test [7] was 10.1%; in test [8] it was 3.9% (active); in [9], 31.5%; in test [10] it was 71.7%.

On to `O=C(CCCCCCC(=O)Nc1ccccc1)NO`, for which the growth in test [1] was 9.82% (active); in [2], 12.8%; in test [3], 9.38% (active); in test [4], 1.38% (active); in test [5], 38.3%; in [6], 1.71% (active). For the same compound, the growth was 23.7% in [7], -1.79% (active) in [8], 22.2% in [9] and -18.2% (active) in test [10].

Turning to `CCOS(=O)(=O)c1c(C(C)C)cc(C(C)C)cc1C(C)C`, the growth in test [1] was 85.1%; in test [2] it was 119%; in test [3], 103%; in [4], 90.6%; in test [5] it was 120%; in test [6], 108%. The growth is 93.5% in [7], 103% in test [8], 103% in test [9] and 103% in test [10].

As to `C[N+]1(CCCCC[N+]2(C)CCCC2)CCCC1`, the growth in [1] is 97.4%; in test [2], 61.7%; in test [3], 78.1%; in test [4], 72.9%; in test [5], 97.4%; in test [6], 68.9%. In addition, the growth is 105% in test [7], 107% in test [8], 106% in test [9] and 75% in test [10].

Take `O=C(CCl)Nc1ccc(Cc2ccc(NC(=O)CCl)cc2)cc1`: the growth was 5.61% (active) in [1]; -32.9% (active) in test [2]; 0.481% (active) in test [3]; 9.56% (active) in [4]; 27% in test [5]; 61.7% in test [6]. The growth in [7] was -45.9% (active); in test [8], -32.8% (active); in test [9], 35.7%; in [10], 2.83% (active).
